Source: PubChem (National Center for Advancing Translational Sciences (NCATS))
The list is not random: actives were taken first. Their share in the collection is about 2.2%.
ATXN viability: Viability Counterscreen for Primary qHTS for Inhibitors of ATXN expression; S2 cells (HEK-293 line with an ATXN2-luciferase reporter) viability, CellTiter-Fluor protease fluorescence, 24 h; Potency, µM (doses to about 56.7 µM), actives largely listed as cytotoxic; 400,000 compounds, 0.49% hits; AID 651635, 2014; note: nearly all actives have a fitted effect of over 40% in size
mIDH1 inhibitor: qHTS for Inhibitors of mutant isocitrate dehydrogenase 1 (IDH1): qHTS | Isocitrate dehydrogenase [NADP] cytoplasmic (Homo sapiens), O75874 | IDH1-R132H enzyme, NADPH consumption, diaphorase/resazurin fluorescence | Potency, µM (top dose mostly 76.6 µM), hits mostly inhibitors | 390,000 compounds, 0.093% hits | AID 602179, 2012; note: nearly all actives have a fitted effect of over 65% in size
Target sequence (O75874 whole entry R132H, stated change not applied): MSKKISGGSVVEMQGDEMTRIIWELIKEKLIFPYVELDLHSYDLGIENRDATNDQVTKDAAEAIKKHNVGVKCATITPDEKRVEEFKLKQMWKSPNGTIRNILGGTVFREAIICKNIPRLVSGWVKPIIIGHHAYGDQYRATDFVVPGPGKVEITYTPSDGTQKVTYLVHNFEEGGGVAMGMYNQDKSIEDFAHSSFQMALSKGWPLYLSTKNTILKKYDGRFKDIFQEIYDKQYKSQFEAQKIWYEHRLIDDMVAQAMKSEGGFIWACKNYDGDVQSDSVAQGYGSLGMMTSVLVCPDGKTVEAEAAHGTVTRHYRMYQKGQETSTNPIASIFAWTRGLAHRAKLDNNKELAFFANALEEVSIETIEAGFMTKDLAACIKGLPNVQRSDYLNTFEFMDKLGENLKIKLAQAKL
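IDH1-R132H (0.5 ug/mL) preincubated 30 min with compound, then NADPH (0.016 mM) and alpha-KG (2 mM) added; 80 min at RT, pH 7.5. Remaining NADPH coupled via diaphorase/resazurin to fluorescence (540/590 nm); concentration-response curves normalized to no-enzyme control.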
LDHA block: qHTS assay for inhibitors of human lactate dehydrogenase; L-lactate dehydrogenase A chain (Homo sapiens), P00338; purified LDHA, NADH/diaphorase-resazurin fluorescence; stronger effect = lower value; activity change, % (values are at about 110 or 230 µM); 480,000 compounds, 0.15% hits; AID 1347041, 2019; in the data active = activity change below about -30%; inconclusive = mostly about -25% to -30%
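Human LDH5 at 2 nM final in Tris HCl pH 7.4 with 0.06 mM NADH and 0.2 mM pyruvate, reacted 5 minutes at room temperature. Remaining NADH coupled via diaphorase/resazurin; resorufin fluorescence read at 0 and 20 minutes, normalized to enzyme-free and DMSO wells.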
TGFb SMAD3 inh: qHTS for Inhibitors of TGF-b | HepG2 CAGA-GFP TGF-b/SMAD3 reporter, GFP fluorescence, 18 h; TGF-beta stimulated, 500 pg/mL final | Potency, µM (titrated, usually from 46.1 µM), most hits filed as inhibitors | 410,000 compounds, 1.2% hits | AID 588855, 2011; note: nearly all actives have a fitted effect of over 65% in size
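Cell-based qHTS in HEPG2 carrying a CAGA-GFP Smad reporter; compounds added before 500 pg/mL final TGF-beta, 18 h incubation at 37 degrees C, GFP fluorescence quantified per cell by imaging cytometry.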
HepG2 viability: qHTS for Inhibitors of TGF-b: Cytotox Counterscreen; HepG2 CAGA-GFP viability, ATP luminescence, 18 h; Potency, µM (top dose mostly 46.1 µM), most hits filed as cytotoxic; 410,000 compounds, 0.76% hits
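CellTiter-Glo luminescence gave cytotoxicity after 18 hours at 37 degrees C. The cells were HepG2 CAGA-GFP in 1% FBS DMEM, stimulated with 500 pg/mL TGF-beta after compound addition. %Activity was normalised to no-cell wells (complete cell-killing) and DMSO (no toxicity), and curves were fitted and classified.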
ATXN2 expr inh: Primary qHTS for Inhibitors of ATXN expression; HEK-293 ATXN2-luciferase reporter, luminescence, 24 h; Potency, µM (doses to about 57 µM), most hits filed as inhibitors; 360,000 compounds, 0.72% hits; note: nearly all actives have a fitted effect of over 55% in size
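ATXN2-luciferase reporter cells (luciferase flanked by upstream and downstream ATXN2 gene portions) were treated 24 h at 37 °C with compounds at up to 57 uM. SteadyGlo luminescence gave expression; GF-AFC fluorescence gave viability.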
A number is an active result; i = inactive; ? = inconclusive; nt = no result shown; ! = not active in a repeat. Unless noted, calls come from the whole dose curve; as a rule, active = well fitted curve in the direction sought with a large enough effect; inconclusive = small, poorly fitted or top-dose-only effect, or another doubt; inactive = no such curve, though single readings can be large; an effect the other way counts as inactive or inconclusive.

SMILES | ATXN viability | mIDH1 inhibitor | LDHA block | TGFb SMAD3 inh | HepG2 viability | ATXN2 expr inh
CCC(C)NCCOCCOc1ccccc1-c1ccccc1 (centres undefined) | i | i | i | i | i | i
C=CCNC(=O)CN1CCC(NC(=O)c2ccco2)CC1 | i | i | i | i | i | i
COc1cc(NC(=O)c2cc(C)on2)cc(C(=O)Nc2cccc(C(F)(F)F)c2)c1 | ? | i | i | ? | i | ?
COc1ccccc1-n1c(-c2ccccc2)c[n+]2c1CCc1ccccc1-2 | ? | i | i | 13µM | i | 6.7µM!
CCCCc1c(-c2ccc(F)cc2)ncn1CCc1ccccc1OC | nt | nt | i | nt | nt | ?
COc1ccc(-c2c(C)oc3cc(OCCN4CCCCC4)ccc3c2=O)cc1OC | nt | nt | i | nt | nt | nt
Cc1cc(N/N=C/c2ccc(N(C)C)cc2)c2ccccc2n1 | i | i | i | i | i | nt
CCC(C)(C)c1ccc(OCCCC[n+]2cccc(C)c2C)c(C(C)(C)CC)c1 | nt | i | i | 10µM | i | nt
COc1ccc(Cl)cc1NC(=O)c1cccc([N+](=O)[O-])c1O | ? | i | i | 11µM | i | ?
CCCCC(=O)NC(c1ccc(OC)cc1)c1ccc2cccnc2c1O (centres undefined) | ? | i | i | ? | i | nt
CCOc1ccc(-n2c(C)cc(C(=O)CCl)c2C)cc1 | nt | i | i | 12.6µM | i | 23.8µM
O=C(/C=C/c1ccc(F)cc1)NNC(=O)C1CCCCC1 | nt | nt | i | nt | nt | nt
CC1(C)Cc2c(c(N3CCOCC3)nc3sc4c(NCc5ccccc5)nnnc4c23)CS1 | i | i | i | i | i | i
O=C(NC(c1ccc(-c2ccccc2)cc1)c1cnccn1)C1CCN(CCOc2ccc(F)cc2)CC1 (centres undefined) | ? | nt | i | 13µM | 18µM | ?
CCCCN(C=O)c1c(CC)nc2c(OCC3CCCCC3)cccn12 | ? | nt | i | 13µM | i | ?
O=C(c1ccco1)N1CCN(C(=O)c2ccco2)C1=S | ? | i | i | 11µM | i | i
O=C(NCCS(=O)(=O)c1ccc(Br)cc1)c1ccc(Cl)cc1 | i | i | i | i | i | i
Cc1ccc(Cl)cc1NC1=C/C(=N\S(=O)(=O)c2cccs2)c2ccccc2C1=O | 11µM | i | i | 4µM | 3.5µM! | 2.8µM
Cc1ccc(CNC(=O)c2nc(SCc3cccc(C)c3)ncc2Cl)cc1 | i | i | i | i | i | i
N=c1n(CCN2CCCCC2)c2ccccc2n1CC(O)c1ccc(Cl)c(Cl)c1 (centres undefined) | ? | i | i | ? | 11µM | 25µM
CS/C(N)=N/C(=S)Nc1cccc(Cl)c1 | i | i | i | i | i | i
CN(C)c1ccc(/C=C/c2ccc3ccccc3n2)cc1 | nt | i | i | i | 5.6µM! | nt
O=C(CCSc1ccc(Cl)cc1)c1ccco1 | ? | i | i | 11µM | i | nt
CCOC(=O)c1ccc(-n2c(O)c(/C=N/NC(=O)C3COc4ccccc4O3)c3ccccc3c2=O)cc1 (centres undefined) | i | i | i | 8.9µM | i | i
COc1ccc(S(=O)(=O)N2CCC(n3c(C)nc4cccnc43)CC2)cc1Cl | i | i | i | i | i | i
SMILES | ATXN viability | mIDH1 inhibitor | LDHA block | TGFb SMAD3 inh | HepG2 viability | ATXN2 expr inh
Cc1cc(C)n2nc(C(=O)N3CCCC(Nc4ccc(C(C)C)cc4)C3)cc2n1 (centres undefined) | i | i | i | i | i | i
COC(=O)c1cc(S(=O)(=O)NCC2CCN(Cc3ccc(Cl)cc3)CC2)c[nH]1 | i | i | i | i | i | i
Oc1ccc(Br)cc1-c1nc2cnccn2c1NC1CCCCC1 | i | i | i | ? | i | i
O=C(Nc1ccccc1)c1ccc(Nc2c([N+](=O)[O-])cc([N+](=O)[O-])c3ccccc23)cc1 | i | i | i | i | i | i
CCOC(=O)C1(C)CCCCCN1C(=O)c1ccc(N(C)C)cc1 (centres undefined) | i | nt | i | i | i | i
N#Cc1ccc(-c2cccs2)nc1SCC(=O)Nc1cccc(C(F)(F)F)c1 | i | i | i | ? | 11.2µM | i
Cc1ccc(NC(=O)CC2OC(=O)c3ccccc32)cc1S(=O)(=O)N1CCOCC1 (centres undefined) | i | i | i | i | i | nt
Cc1ccc(S(=O)(=O)N2CCCC2)cc1[N+](=O)[O-] | i | i | i | i | i | i
O=S(=O)(c1ccccc1)N1CCN=C1SCc1cccc(Cl)c1 | i | i | i | 13µM | i | i
COC(=O)C1=C(C)N(Cc2ccccc2)C(=NCc2cc(OC)c(OC)c(OC)c2)N[C@H]1CCc1ccccc1 | ? | i | i | i | i | i
Cc1ccc(C(=O)Nc2cnc3ccccc3c2)cc1 | i | i | i | i | i | 2.2µM
FC(F)(F)c1cccc(Oc2nc(-c3ccccc3)nnc2C(F)(F)F)c1 | i | i | i | i | i | i
O=c1c2c(nc3c(-c4ccc(Cl)cc4)c[nH]n13)CCC2 | ? | i | i | ? | i | 12.6µM
CS(=O)(=O)N1CCc2cc(-c3csc(NC(=O)Cc4cccs4)n3)ccc21 | ? | i | i | ? | i | 18µM
COc1ccc(OC)c(NC(=O)c2cc3cc4ccc(C)cc4nc3s2)c1 | i | i | i | i | i | i
COc1ccc(-c2nc(CNC(=O)Nc3cccc(OC)c3)c(C)o2)cc1 | nt | nt | i | nt | nt | nt
CCC(C)N(CC(=O)Nc1cccc(C)c1C)C(=O)CCl (centres undefined) | nt | i | i | 22µM | i | 3µM
C#C[C@]1(O)CC[C@H]2[C@@H]3CCc4cc(OC5CCCC5)ccc4[C@H]3CC[C@@]21C | 32µM | i | i | i | i | ?
c1ccc(COc2ncnc3c2ncn3CCCNCC(c2ccccc2)c2ccccc2)cc1 | nt | i | i | 16µM | 11µM | ?
CCC(=O)O[C@H]1[C@H](O[C@@H]2[C@@H](C)[C@H](O[C@H]3C[C@@](C)(OC)[C@@H](O)[C@H](C)O3)[C@@H](C)C(=O)O[C@H](CC)[C@@](C)(O)[C@H](O)[C@@H](C)C(=O)[C@H](C)C[C@@]2(C)O)O[C@H](C)C[C@@H]1N(C)C | 16µM! | nt | nt | nt | nt | i
CCOc1ccc(OCc2cccc(C(=O)N3CCCCCC3)c2)cc1 | i | i | i | i | i | nt
CN(C)c1ccc(/C=C/c2cccc3cc4ccccc4nc23)cc1 | nt | nt | i | 1.6µM | 14µM | nt
C[C@@H](C(=O)NC1CCN(Cc2ccccc2)CC1)N1C(=O)N2CCc3c([nH]c4ccccc34)[C@@]2(C)C1=O | i | i | i | ? | i | i
CC(C)(C)c1ccc(CN2C3=NCCCN3c3ccccc32)cc1 | ? | i | i | ? | 16µM | ?
Cc1ccc(S(=O)(=O)NCc2c(-c3ccccc3)noc2C)cc1 | nt | i | i | i | i | i
